{
  "source": "PubChem BioAssay (NCATS)",
  "note": "Records with an inconclusive call do not appear. The source made the active and inactive calls. Calls come from the whole dose curve; as a rule, active = well fitted cell-killing curve with a large enough effect; inconclusive = small, poorly fitted or top-dose-only effect, or effect the other way; inactive = no such curve, though single readings can be large or run the other way. Note: nearly all actives have a fitted effect of over 30% in size. Potency is the fitted concentration of half-maximal effect.",
  "data": [
    {"experiment": "Quantitative High-Throughput drug screen in 47 multiple myeloma cell lines against the NCATS MIPE library collection: EJM_DSMZ cell viability assay (AID 1918926)", "details": "EJM myeloma cell viability, CellTiter-Glo ATP, 48 h; series mostly up to 45.8 µM; viability, % of control: at the top concentration", "in_short": "(§1)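 We plated 500 myeloma cells per well, pinned in MIPE 4.0 compounds, and incubated for 48 hours at 37C. ATP was then quantified with CellTiter-Glo, with DMSO and media-only wells defining 100% and 0%.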", "values": [
      {"smiles": "O=C(O)C1=CO[C@@H](O[C@@H]2O[C@H](CO)[C@H](O)[C@H](O)[C@H]2O)[C@@H]2C(CO)=CC[C@H]12", "Potency": "5.9 µM (active)"},
      {"smiles": "N#Cc1c(N(CC(=O)O)CC(=O)O)sc(C(=O)O)c1CC(=O)O", "viability, % of control": "111% (inactive)"},
      {"smiles": "CN(C)N=Nc1nc[nH]c1C(N)=O", "viability, % of control": "105% (inactive)"},
      {"smiles": "COc1ccnc(CS(=O)c2nc3ccc(OC(F)F)cc3[nH]2)c1OC", "note": "(stereo not given)", "viability, % of control": "110% (inactive)"},
      {"smiles": "CC(C)C[C@@H](N)[C@H](O)C(=O)N[C@H](C(=O)N[C@H](C(=O)N[C@@H](CC(=O)O)C(=O)O)C(C)C)C(C)C", "viability, % of control": "95.4% (inactive)"},
      {"smiles": "CCNC(=O)[C@H]1O[C@@H](n2cnc3c(N)nc(NCCc4ccc(CCC(=O)O)cc4)nc32)[C@H](O)[C@H]1O", "Potency": "0.0332 µM (active)"},
      {"smiles": "CC=C(C(=CC)c1ccc(O)cc1)c1ccc(O)cc1", "viability, % of control": "83.2% (inactive)"},
      {"smiles": "O=C1CCCC(=O)C1C(=O)c1ccc(C(F)(F)F)cc1[N+](=O)[O-]", "viability, % of control": "95.3% (inactive)"},
      {"smiles": "CN[C@@H]1[C@@H](O)[C@@H](O[C@@H]2[C@@H](O)[C@H](O[C@H]3O[C@H](CN)[C@@H](O)[C@H](O)[C@@H]3O)[C@@H](N)C[C@@H]2NC(=O)[C@@H](O)CN)OC[C@]1(C)O", "viability, % of control": "104% (inactive)"},
      {"smiles": "O=C1Nc2ccc(I)cc2C1=Cc1cc(Br)c(O)c(Br)c1", "viability, % of control": "87.9% (inactive)"},
      {"smiles": "NCC1CCC(C(=O)O)CC1", "note": "(stereo not given)", "viability, % of control": "94.1% (inactive)"},
      {"smiles": "OC[C@H]1O[C@@H](OCCc2ccc(O)cc2)[C@H](O)[C@@H](O)[C@H]1O", "viability, % of control": "106% (inactive)"},
      {"smiles": "O=C(O)c1nc(=O)[nH]c(=O)[nH]1", "viability, % of control": "118% [at 23.2 µM] (inactive)"},
      {"smiles": "CC(C)c1onc(-c2c(Cl)cccc2Cl)c1COc1ccc(C=Cc2cccc(C(=O)O)c2)c(Cl)c1", "viability, % of control": "105% (inactive)"},
      {"smiles": "CCCC1OC2C[C@@H]3[C@H]4CCC5=CC(=O)C=C[C@]5(C)[C@H]4C(O)C[C@]3(C)[C@]2(C(=O)CO)O1", "note": "(stereo not given in full)", "Potency": "11.8 µM (active)"},
      {"smiles": "C=C1c2cccc(O)c2C(O)=C2C(=O)[C@@]3(O)C(O)=C(C(N)=O)C(=O)[C@@H](N(C)C)[C@@H]3[C@@H](O)[C@H]12", "Potency": "9.35 µM (active)"}
    ]},
    {"experiment": "Quantitative High-Throughput drug screen in 47 multiple myeloma cell lines against the NCATS MIPE library collection: AMO1_DSMZ cell viability assay (AID 1918927)", "details": "AMO1 myeloma cells viability, CellTiter-Glo ATP luminescence, 48 h; series mostly up to 45.8 µM; viability, % of DMSO: at the top concentration", "in_short": "as §1", "values": [
      {"smiles": "O=C(O)C1=CO[C@@H](O[C@@H]2O[C@H](CO)[C@H](O)[C@H](O)[C@H]2O)[C@@H]2C(CO)=CC[C@H]12", "viability, % of DMSO": "139% (inactive)"},
      {"smiles": "CC(O)=C(C#N)C(=O)Nc1ccc(C(F)(F)F)cc1", "Potency": "6.62 µM (active)"},
      {"smiles": "N#Cc1c(N(CC(=O)O)CC(=O)O)sc(C(=O)O)c1CC(=O)O", "Potency": "8.33 µM (active)"},
      {"smiles": "CN(C)N=Nc1nc[nH]c1C(N)=O", "viability, % of DMSO": "144% (inactive)"},
      {"smiles": "CCC(=C(c1ccc(O)cc1)c1ccc(OCCNC)cc1)c1ccccc1", "Potency": "20.9 µM (active)"},
      {"smiles": "COc1ccnc(CS(=O)c2nc3ccc(OC(F)F)cc3[nH]2)c1OC", "note": "(stereo not given)", "viability, % of DMSO": "92.9% (inactive)"},
      {"smiles": "O=C1NC(=O)C(=Cc2ccc(-c3ccc(F)cc3O)o2)S1", "Potency": "3.32 µM (active)"},
      {"smiles": "CC(C)C[C@@H](N)[C@H](O)C(=O)N[C@H](C(=O)N[C@H](C(=O)N[C@@H](CC(=O)O)C(=O)O)C(C)C)C(C)C", "viability, % of DMSO": "104% (inactive)"},
      {"smiles": "CON(C)C(=O)N1N=C(c2cc(F)ccc2F)S[C@]1(CCCN)c1ccccc1", "Potency": "0.001 µM (active)"},
      {"smiles": "CCN(CC)CCCCNc1nc2cc(Cl)c(Cl)cc2nc1-c1ccc(-c2cccs2)s1", "Potency": "6.62 µM (active)"},
      {"smiles": "CN(CC=CC#CC(C)(C)C)Cc1cccc2ccccc12", "viability, % of DMSO": "101% (inactive)"},
      {"smiles": "CCNC(=O)[C@H]1O[C@@H](n2cnc3c(N)nc(NCCc4ccc(CCC(=O)O)cc4)nc32)[C@H](O)[C@H]1O", "Potency": "0.105 µM (active)"},
      {"smiles": "CC=C(C(=CC)c1ccc(O)cc1)c1ccc(O)cc1", "Potency": "16.6 µM (active)"},
      {"smiles": "O=C1CCCC(=O)C1C(=O)c1ccc(C(F)(F)F)cc1[N+](=O)[O-]", "viability, % of DMSO": "125% (inactive)"},
      {"smiles": "CN1CCN2c3ncccc3Cc3ccccc3C2C1", "note": "(stereo not given)", "viability, % of DMSO": "105% (inactive)"},
      {"smiles": "CN[C@@H]1[C@@H](O)[C@@H](O[C@@H]2[C@@H](O)[C@H](O[C@H]3O[C@H](CN)[C@@H](O)[C@H](O)[C@@H]3O)[C@@H](N)C[C@@H]2NC(=O)[C@@H](O)CN)OC[C@]1(C)O", "viability, % of DMSO": "126% (inactive)"},
      {"smiles": "Fc1ccc(C(c2ccc(F)cc2)N2CCN(CC=Cc3ccccc3)CC2)cc1", "viability, % of DMSO": "114% (inactive)"},
      {"smiles": "O=C1Nc2ccc(I)cc2C1=Cc1cc(Br)c(O)c(Br)c1", "Potency": "16.6 µM (active)"},
      {"smiles": "NCC1CCC(C(=O)O)CC1", "note": "(stereo not given)", "viability, % of DMSO": "109% (inactive)"},
      {"smiles": "OC[C@H]1O[C@@H](OCCc2ccc(O)cc2)[C@H](O)[C@@H](O)[C@H]1O", "viability, % of DMSO": "99.7% (inactive)"},
      {"smiles": "O=C(O)c1nc(=O)[nH]c(=O)[nH]1", "viability, % of DMSO": "97.4% [at 23.2 µM] (inactive)"},
      {"smiles": "CC(NCCc1ccc(O)cc1)C(O)c1ccc(O)cc1", "note": "(stereo not given)", "viability, % of DMSO": "130% (inactive)"},
      {"smiles": "COc1cccc(OC)c1-c1cc(C(=O)NC2(C(=O)O)C3CC4CC(C3)CC2C4)nn1-c1ccnc2cc(Cl)ccc12", "note": "(stereo not given)", "viability, % of DMSO": "111% (inactive)"},
      {"smiles": "N=C1SC(=Cc2ccc(-c3ccc4c(c3)C(=O)NC4=O)o2)C(=O)N1c1ccc(Br)cc1", "viability, % of DMSO": "132% (inactive)"},
      {"smiles": "CC(C)c1onc(-c2c(Cl)cccc2Cl)c1COc1ccc(C=Cc2cccc(C(=O)O)c2)c(Cl)c1", "viability, % of DMSO": "128% (inactive)"},
      {"smiles": "CCCC1OC2C[C@@H]3[C@H]4CCC5=CC(=O)C=C[C@]5(C)[C@H]4C(O)C[C@]3(C)[C@]2(C(=O)CO)O1", "note": "(stereo not given in full)", "viability, % of DMSO": "120% (inactive)"},
      {"smiles": "CCNC(=O)CCCC=CC[C@@H]1[C@H](C=CC(O)CCc2ccccc2)[C@@H](O)C[C@@H]1O", "note": "(stereo not given in full)", "viability, % of DMSO": "104% (inactive)"},
      {"smiles": "CC[C@H](NC(=O)[C@H](C)NC)C(=O)N1C[C@@H](O)C[C@H]1Cc1c(-c2[nH]c3cc(F)ccc3c2C[C@H]2C[C@H](O)CN2C(=O)[C@H](CC)NC(=O)[C@H](C)NC)[nH]c2cc(F)ccc12", "Potency": "4.69 µM (active)"},
      {"smiles": "C=C1c2cccc(O)c2C(O)=C2C(=O)[C@@]3(O)C(O)=C(C(N)=O)C(=O)[C@@H](N(C)C)[C@@H]3[C@@H](O)[C@H]12", "viability, % of DMSO": "103% (inactive)"}
    ]}
  ]
}
